Compounds with a hit are over-represented: about 2.4% of the library has one in this group of screens.
Cruzain inh noDet – blocks cruzain activity in detergent-free assay. P25779. purified cruzain, Z-FR-AMC fluorescence, no detergent. Potency, µM, actives largely listed as inhibitors. 200,000 tested, 2.3% active. AID 1476; further: nearly all actives have a fitted effect of over 40% in size
Target sequence (P25779 123-467 limits assumed): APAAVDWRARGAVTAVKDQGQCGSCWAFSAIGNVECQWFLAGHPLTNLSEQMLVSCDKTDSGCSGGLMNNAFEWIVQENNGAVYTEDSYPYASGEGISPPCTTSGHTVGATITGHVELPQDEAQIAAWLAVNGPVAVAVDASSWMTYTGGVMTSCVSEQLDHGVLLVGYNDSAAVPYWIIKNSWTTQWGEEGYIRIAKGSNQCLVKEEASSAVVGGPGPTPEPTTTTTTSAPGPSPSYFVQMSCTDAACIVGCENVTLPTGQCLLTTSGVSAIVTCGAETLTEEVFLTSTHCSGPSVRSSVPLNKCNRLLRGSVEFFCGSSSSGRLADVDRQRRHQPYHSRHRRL
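Detergent-free condition (0.00005% Triton X-100) in acetate buffer pH 5.5 with DTT. 1.5 nM enzyme and compound were pre-mixed 15 min, then 2 uM Z-FR-AMC substrate added; reaction progress from fluorescence change between first and third reads (60 s).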
Cruzain inh Det – inhibitors of Trypanosoma cruzi cruzain with detergent. P25779. purified cruzain, Z-FR-AMC fluorescence, 0.01% Triton. Potency, µM, actives largely listed as inhibitors. 200,000 tested, 0.43% active. AID 1478; further: nearly all actives have a fitted effect of over 40% in size
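15 min RT preincubation of 1.5 nM cruzain with compound, then 2 uM Z-FR-AMC added; kinetic AMC fluorescence, 60 s delta. Triton X-100 0.01%, pH 5.5.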
A number is an active result. The call rests on the fitted dose curve; in most records, active means well fitted curve in the direction sought with a large enough effect; inconclusive means small, poorly fitted or top-dose-only effect, or another doubt; inactive means no such curve, though single readings can be large; an effect the other way counts as inactive or inconclusive.

How did COc1ccc(Oc2ncc3nc(-c4cccs4)c(=O)n(Cc4cccc(OC)c4)c3n2)cc1 do in these assays?
Cruzain inh noDet: 13µM; Cruzain inh Det: inactive

How did CCCC/C=C/C(NC(=O)c1ccc(-c2ccccc2)cc1)c1ccccc1 (stereo not drawn) do in these assays?
Cruzain inh noDet: 16µM; Cruzain inh Det: inactive

Results for Cc1ccc(C(=O)N/C(=C\c2ccc([N+](=O)[O-])cc2)C(=O)NCCc2ccccc2)cc1 ?
Cruzain inh noDet: inconclusive; Cruzain inh Det: inactive

How did COc1ccccc1C(=O)N1CCCCC1CCN1CCOCC1 (stereo not drawn) do in these assays?
Cruzain inh noDet: inactive; Cruzain inh Det: inactive

Results for Cc1ccc(C)c(NC(=O)CSc2ncc(S(=O)(=O)c3ccc(C)c(Cl)c3)c(=O)[nH]2)c1 ?
Cruzain inh noDet: inactive; Cruzain inh Det: inactive

What do the screens show for `Cc1ccc(-n2c(=O)c3oc4ccccc4c3n(CC(=O)Nc3ccc(F)c(Cl)c3)c2=O)cc1C`?
Cruzain inh noDet: 10µM; Cruzain inh Det: inactive

What do the screens show for `CCCCC(CC)C/C=C1\CC(C(=O)OCC)Oc2ccccc21` (stereo not drawn) (tested in a mixture with another compound)?
Cruzain inh noDet: inactive; Cruzain inh Det: inactive

How did COc1ccc(OC)c(Nc2nc(-c3cccs3)cs2)c1 do in these assays?
Cruzain inh noDet: inconclusive; Cruzain inh Det: inactive

Results for Cc1c(NC(=O)COc2ncnc3ccccc23)c(=O)n(-c2ccccc2)n1C ?
Cruzain inh noDet: inactive; Cruzain inh Det: inactive

How did Nc1nc2sc3c(c2c(=O)s1)CCCC3 do in these assays?
Cruzain inh noDet: inactive; Cruzain inh Det: inactive

Results for CCOc1cc(-c2ccc(N)c(OCC)c2)ccc1N ?
Cruzain inh noDet: 25µM; Cruzain inh Det: inactive

Results for COC(=O)c1c(-c2cccs2)csc1NC(=O)COc1ccc(C)cc1 ?
Cruzain inh noDet: inactive; Cruzain inh Det: inactive

What do the screens show for `CCCC1OC2CC3C4CCC5=CC(=O)C=CC5(C)C4C(O)CC3(C)[C@]2(C(=O)CO)O1` (stereo partly drawn)?
Cruzain inh noDet: inactive; Cruzain inh Det: inactive

How did C=CCn1c(=NC(=O)c2ccc(S(=O)(=O)N3CCc4ccccc4C3)cc2)sc2cc(S(N)(=O)=O)ccc21 do in these assays?
Cruzain inh noDet: inactive; Cruzain inh Det: inactive

Results for C#CCCCCCCCCCCCC(O)CC(O)COC(C)=O (stereo not drawn) ?
Cruzain inh noDet: inactive; Cruzain inh Det: inactive

How did CCc1ccc(NC(=O)Cn2c(=O)n(CCCC(=O)NCc3ccccc3Cl)c(=O)c3ccccc32)cc1 do in these assays?
Cruzain inh noDet: inactive; Cruzain inh Det: inactive

Results for O=C(Nc1cccc(C(F)(F)F)c1)c1cc(S(=O)(=O)N2CCCCC2)ccc1N1CCOCC1 ?
Cruzain inh noDet: inconclusive; Cruzain inh Det: inactive

How did O=c1cc(-c2ccc(O)c(O)c2)oc2cc(O)cc(O)c12 do in these assays?
Cruzain inh noDet: inactive; Cruzain inh Det: inactive

Results for Cc1c(NC(=O)C(C)(C)Oc2ccc(Cl)cc2)cccc1-c1nc2ncccc2o1 ?
Cruzain inh noDet: inactive; Cruzain inh Det: inactive

What do the screens show for `CC1(OC(=O)c2ccco2)C(=O)C2=COC(C3CC3)=CC2=C(Br)C1=O` (stereo not drawn)?
Cruzain inh noDet: inactive; Cruzain inh Det: inactive

What do the screens show for `COc1ccc2nc(-c3ccc(N)cc3)[nH]c2c1`?
Cruzain inh noDet: 10µM; Cruzain inh Det: 28µM

How did COc1cccc(/C(O)=C/c2nc3ccc(C(=O)NCCc4cccc(C)c4)cc3[nH]c2=O)c1 do in these assays?
Cruzain inh noDet: 20µM; Cruzain inh Det: inactive

Results for Cc1ccc(N2C(=O)C3C(C(=O)c4ccccc4)=NN(c4ccccc4)C3C2=O)cc1 (stereo not drawn) ?
Cruzain inh noDet: 16µM; Cruzain inh Det: inactive

How did O=C(COC(=O)C1CCCCC1)Nc1ccc(N2CCCCC2)cc1 do in these assays?
Cruzain inh noDet: inactive; Cruzain inh Det: inactive

Results for COc1ccc(/C=C/C(=O)Oc2cccc(/C=N/NC(=O)c3cccc(F)c3)c2)cc1 ?
Cruzain inh noDet: inconclusive; Cruzain inh Det: inactive

Results for CCCCOC(=O)Nc1nnc(-c2ccccc2OC)s1 ?
Cruzain inh noDet: 16µM; Cruzain inh Det: inactive

What do the screens show for `Cc1ccccc1OC(=O)CSc1nnc(-c2ccc(F)cc2)o1`?
Cruzain inh noDet: inactive; Cruzain inh Det: inactive

What do the screens show for `CC1CCCC(NC(=S)NC(=O)c2ccccc2Br)C1C` (stereo not drawn)?
Cruzain inh noDet: inactive; Cruzain inh Det: inactive

How did N#C/C(=C/c1cn(Cc2ccc(F)cc2)c2ccccc12)C(=O)Nc1cccc(Cl)c1 do in these assays?
Cruzain inh noDet: 7.9µM; Cruzain inh Det: inactive

Results for COc1cc(OC)c2c(-c3cccc(-c4ccc(CO)cc4)c3)cc(=O)oc2c1 ?
Cruzain inh noDet: inactive; Cruzain inh Det: inactive

What do the screens show for `Cc1cc(F)ccc1S(=O)(=O)Nc1ccccc1C(=O)Nc1ccccc1-c1nc2ccccc2[nH]1`?
Cruzain inh noDet: inactive; Cruzain inh Det: inactive
